G9a inh: G9a (human) methyltransferase inhibition; 350,000 tested, 8.8% active; Q96KQ7; Potency, µM (doses to about 102 µM), actives largely listed as inhibitors; AID 504332; G9a H3K9 monomethylation, AlphaScreen, 2 h; further: nearly all actives have a fitted effect of over 75% in size
Target sequence (Q96KQ7 913-1193 limits assumed): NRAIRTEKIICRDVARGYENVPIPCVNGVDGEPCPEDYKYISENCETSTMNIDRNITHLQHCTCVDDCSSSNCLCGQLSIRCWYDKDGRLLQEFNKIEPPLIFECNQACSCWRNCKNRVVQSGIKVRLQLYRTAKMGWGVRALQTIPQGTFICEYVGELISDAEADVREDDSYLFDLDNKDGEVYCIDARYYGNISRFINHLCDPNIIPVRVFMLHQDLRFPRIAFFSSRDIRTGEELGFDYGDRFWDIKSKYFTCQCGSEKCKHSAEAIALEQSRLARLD
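Readings reflect AlphaScreen signal from monomethyl-H3K9 antibody detection. HMT at 20 nM; substrate b-H3K9 500 nM; cofactor SAM 20 uM; 2 h RT reaction; compounds tested as titrations in qHTS with 15 min preincubation.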
Tau ThT inhib: tau fibrillization inhibition (ThT binding) | P10636 | recombinant tau K18 P301L, heparin-induced fibrillization, ThT fluorescence | Potency, µM (series often up to 57.4 µM), hits mostly inhibitors | 270,000 tested, 2.1% active; further: nearly all actives have a fitted effect of over 55% in size
Target sequence (P10636 561-689 P618L limits assumed): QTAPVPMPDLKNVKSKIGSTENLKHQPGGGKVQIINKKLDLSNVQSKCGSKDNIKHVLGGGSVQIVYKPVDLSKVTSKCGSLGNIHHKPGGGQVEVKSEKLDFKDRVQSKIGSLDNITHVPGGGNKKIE
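Fibril formation assay: tau K18 P301L at 15 uM with trace Alexa 594 label, heparin inducer 20 uM, pH 7 sodium acetate buffer, 37 C for 6 hr; endpoint ThT signal.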
FBPA coupling cs: counter-screen for Giardia aldolase inhibitors: coupling enzyme system. coupling enzyme system counterscreen, AmpLite Red fluorescence. activity change, negative = inhibition, % at 58.2 µM, hits read low. 290,000 tested, 0.67% active. AID 2472; in the data active means activity change below about -30%
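Compounds tested against the coupling enzymes alone at 57.5 uM final; readout was AmpLite Red fluorescence (525/598 nm) after 20 min at RT.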
Tau FP inhib: inhibitors of human tau fibril formation. K18 P301L tau heparin fibrillization, Alexa594 FP, 6 h. Potency, µM (doses to about 57.7 µM), most hits filed as inhibitors. 280,000 tested, 0.39% active. P10636; further: nearly all actives have a fitted effect of over 55% in size
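Recombinant K18 P301L […], labeled with Alexa 594 at 0.24 uM over 15 uM unlabeled; heparin inducer 20 uM final; 37 C, 6 hr; FP endpoint.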
Tau fluor cs: counter-screen for tau fibril formation inhibitors. tau K18 P301L (four-repeat tau fragment) Alexa594 fluorescence, heparin fibrillization. Potency, µM (titrated, usually from 57.7 µM). 280,000 tested, 0.93% active. AID 1463; further: nearly all actives have a fitted effect of over 55% in size
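Human K18 P301L tau (15 uM unlabeled plus 0.24 uM Alexa 594-labeled, final) in 100 mM sodium acetate pH 7 was mixed with compound and 20 uM heparin and incubated 6 hr at 37 C.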
Sfp PPTase inh: Sfp phosphopantetheinyl transferase inhibition; Q9F4F7; Biochemical Sfp PPTase activity, qHTS; Potency, µM, most hits filed as inhibitors; 310,000 tested, 3.5% active;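 further: the enzyme is Sfp with the accession as filed and its product quenches rhodamine fluorescence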
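Step 1, compound plus 15 nM Sfp-PPTase, 15 min, room temperature. Step 2, add rhodamine-CoA (5 uM) and BHQ-2-YbbR (12.5 uM). Step 3, read 525/598 nm fluorescence at 0 and 30 min.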
A number is an active result; [ ] = dose if it differs, or a comment. The list is not random: actives were taken first. Their share in the collection is about 11%. Unless noted, the call rests on the fitted dose curve; in most records, active means well fitted curve in the direction sought with a large enough effect; inconclusive means small, poorly fitted or top-dose-only effect, or another doubt; inactive means no such curve, though single readings can be large; an effect the other way counts as inactive or inconclusive.

Results for O=C(CN1C(=O)CSC1=O)Nc1ccc(N2CCOCC2)cc1 ?
G9a inh: 16µM; Tau ThT inhib: inactive; FBPA coupling cs: inactive; Tau FP inhib: inactive; Tau fluor cs: inactive; Sfp PPTase inh: inactive

How did COc1ccc(OC)c(NC(=O)N2CCCc3ccccc32)c1 do in these assays?
FBPA coupling cs: inactive; Sfp PPTase inh: inactive

Results for COC(=O)Cc1[nH]c(=S)[nH]c1C(=O)OC ?
Tau ThT inhib: inactive; FBPA coupling cs: inactive; Tau FP inhib: inactive; Tau fluor cs: inactive; Sfp PPTase inh: 56µM

What do the screens show for `Cc1cccc(NC(=S)NNC(=O)c2ccc3c(c2)OCO3)c1`?
G9a inh: 45µM; Tau ThT inhib: inconclusive; FBPA coupling cs: inactive; Tau FP inhib: inactive; Tau fluor cs: inactive; Sfp PPTase inh: inactive

Results for O=C(O)Cc1ccc(C(=O)c2ccc(Cl)cc2Cl)s1 ?
G9a inh: inactive; Tau ThT inhib: inactive; FBPA coupling cs: inactive; Tau FP inhib: inactive; Tau fluor cs: inactive; Sfp PPTase inh: inactive

How did CCC(C)(C)n1nnnc1C(c1cccnc1)N1CCN(c2cccc(C(F)(F)F)c2)CC1 (stereo not given) do in these assays?
G9a inh: inactive[12.7 µM]; Tau ThT inhib: inactive; FBPA coupling cs: inactive; Tau FP inhib: inconclusive; Tau fluor cs: inactive; Sfp PPTase inh: inactive

How did COc1ccc(C(=O)NCCS(=O)(=O)NC2CCCC2)cc1 do in these assays?
G9a inh: inactive

What do the screens show for `COc1cc(C2C(C#N)=C(N)Oc3cc(O)ccc32)cc2c1OCO2` (stereo not given)?
G9a inh: inactive; Tau ThT inhib: inactive; FBPA coupling cs: inactive; Tau FP inhib: inactive; Tau fluor cs: inactive; Sfp PPTase inh: 79.4µM

Results for CC1(C)Cc2c(C#N)c(N)sc(=S)c2CO1 ?
G9a inh: 7.9µM; Tau ThT inhib: inconclusive; FBPA coupling cs: inactive; Tau FP inhib: inconclusive; Tau fluor cs: inactive; Sfp PPTase inh: 45µM

What do the screens show for `CC(=O)NC(c1ccccc1)c1cc([N+](=O)[O-])c2cccnc2c1O` (stereo not given)?
G9a inh: 10µM; Tau ThT inhib: 10µM; FBPA coupling cs: inactive; Tau FP inhib: inconclusive; Tau fluor cs: inactive; Sfp PPTase inh: 2.2µM

What do the screens show for `Cc1ccc(CNc2ncnc3onc(C)c23)cc1`?
G9a inh: inactive; Tau ThT inhib: inactive; Tau FP inhib: inactive; Tau fluor cs: inactive

How did Cc1ccc(CSc2nc3ccccc3c(=O)[nH]2)cc1 do in these assays?
G9a inh: inactive; Tau ThT inhib: inactive; FBPA coupling cs: inactive; Tau FP inhib: inactive; Tau fluor cs: inactive; Sfp PPTase inh: inactive

Results for COc1ccc(/C=C/C2=CC(C)(C)NC(=S)N2)cc1OC ?
G9a inh: 45µM; Tau ThT inhib: inconclusive; FBPA coupling cs: inactive; Tau FP inhib: inactive; Tau fluor cs: inactive; Sfp PPTase inh: inactive

How did CCC12CN3CC(CC)(CN(C1)C3c1c[nH]c3ccccc13)C2=O (stereo not given) do in these assays?
G9a inh: inactive; Tau ThT inhib: inactive; Tau FP inhib: inactive; Tau fluor cs: inactive

What do the screens show for `COc1ccccc1-c1nc2n(n1)C(c1ccccc1Cl)C(C(=O)Nc1cccnc1)=C(C)N2` (stereo not given)?
G9a inh: inactive; Tau ThT inhib: inactive; Tau FP inhib: inactive; Tau fluor cs: inactive

What do the screens show for `COc1ccc([C@]23Cc4cc(C#N)ccc4[C@H](O2)c2c(cc(C)n(Cc4ccccc4)c2=O)O3)cc1`?
FBPA coupling cs: inactive; Sfp PPTase inh: inactive

What do the screens show for `CCOc1ccc(OCCCN(C)C)cc1`?
G9a inh: inconclusive; Tau ThT inhib: inactive; FBPA coupling cs: inactive; Tau FP inhib: inactive; Tau fluor cs: inactive; Sfp PPTase inh: inconclusive

What do the screens show for `CN(C)c1ccc(SC#N)cc1`?
G9a inh: 50.1µM; Tau ThT inhib: 10µM; FBPA coupling cs: inactive; Tau FP inhib: inconclusive; Tau fluor cs: inconclusive; Sfp PPTase inh: inactive

How did O=S(=O)(c1ccc(Cl)c(C(F)(F)F)c1)N1CCN(CC(O)COc2ccccc2F)CC1 (stereo not given) do in these assays?
G9a inh: 28.2µM; FBPA coupling cs: inactive; Sfp PPTase inh: inactive

What do the screens show for `COc1ccc(/C=C/C2=Nc3ccccc3NC(C)(C)C2)cc1OC`?
G9a inh: inactive; FBPA coupling cs: inactive; Tau FP inhib: inactive; Tau fluor cs: inactive; Sfp PPTase inh: inactive

How did CC(=O)C1=C(C)NC2=C(C(=O)c3ccccc32)C1c1ccccc1 (stereo not given) do in these assays?
G9a inh: inconclusive; Tau ThT inhib: 18µM; FBPA coupling cs: inactive; Tau FP inhib: inactive; Tau fluor cs: inconclusive; Sfp PPTase inh: inactive

Results for CC(C)c1ccc(NC(=O)C(Cc2ccccc2)NS(=O)(=O)c2ccc3c(c2)CCC(=O)N3)cc1 (stereo not given) ?
G9a inh: inactive; Tau ThT inhib: inactive; Tau FP inhib: inactive; Tau fluor cs: inconclusive

What do the screens show for `Nc1c(S(=O)(=O)c2ccccc2)c2nc3ccccc3nc2n1/N=C/c1ccco1`?
Tau ThT inhib: 28.2µM; FBPA coupling cs: inactive; Tau FP inhib: inactive; Tau fluor cs: inconclusive; Sfp PPTase inh: inactive

Results for Fc1ccccc1OCCn1c(=S)[nH]c2ccccc21 ?
G9a inh: 7.1µM; FBPA coupling cs: inactive; Sfp PPTase inh: inactive

What do the screens show for `COC(=O)CN(C(=S)Nc1ccccc1)C1CC(=O)N(c2ccc(OC)cc2)C1=O` (stereo not given)?
G9a inh: inactive[12.7 µM]; Tau ThT inhib: inactive; FBPA coupling cs: inactive; Tau FP inhib: inactive; Tau fluor cs: inactive; Sfp PPTase inh: inactive

What do the screens show for `CN(C)C(=S)Nc1ccc2ccccc2c1`?
G9a inh: inactive; Tau ThT inhib: inactive; FBPA coupling cs: inactive; Tau FP inhib: inactive; Tau fluor cs: inactive; Sfp PPTase inh: inactive

How did Cc1nnc(SCC(=O)N/N=C/c2ccc(-c3ccc(C)c(Cl)c3)o2)s1 do in these assays?
G9a inh: 11.2µM; Tau ThT inhib: inconclusive; FBPA coupling cs: inactive; Tau FP inhib: inactive; Tau fluor cs: inactive; Sfp PPTase inh: inactive

What do the screens show for `Cc1ccc(CNC(=O)Cn2cc(C(=O)c3ccc(Cl)cc3)c(=O)c3ccc(C)nc32)cc1`?
G9a inh: inactive; Tau ThT inhib: inactive; Tau FP inhib: inactive; Tau fluor cs: inactive

How did Cc1ccc(/C=N/n2c(-c3cccnc3)n[nH]c2=S)o1 do in these assays?
G9a inh: 28µM; Tau ThT inhib: inactive; FBPA coupling cs: inactive; Tau FP inhib: inactive; Tau fluor cs: inactive; Sfp PPTase inh: 56µM

What do the screens show for `COc1cccc(C(=O)CN2CCN(S(=O)(=O)c3ccc(Cl)cc3)CC2)c1`?
G9a inh: 10µM; Tau ThT inhib: inactive; Tau FP inhib: inactive; Tau fluor cs: inactive

Source: PubChem (National Center for Advancing Translational Sciences (NCATS))
